The campaign covered roughly 340,000 compounds. About 2,100 (0.62%) were called active.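 The calls were made as follows: active = first-screen hits whose inhibition reached a set limit at any dose in the follow-up dose series; inconclusive = inhibition above the set first-screen limit but never retested; inactive = the rest.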 The list is a sample of the results. Results with a measured potency or affinity are listed apart.
Target: Rac GTPase-activating protein 1 (Homo sapiens) (UniProt Q9H0H5)
Test: MgcRacGAP GTPase-activating activity inhibitors, confirmation, biochemical, ADP Hunter fluorescence, primary and confirmatory (AID 624330);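 also: fluorescence reports GDP produced by GAP-driven GTP hydrolysis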
Conditions: MgcRacGAP-stimulated Rac1 GTP hydrolysis, at 30 µM, stronger effect = higher value, GST-tagged Rac1 F28L mutant substrate

Sequence of Rac GTPase-activating protein 1 (Homo sapiens) (Q9H0H5 whole entry, looked up): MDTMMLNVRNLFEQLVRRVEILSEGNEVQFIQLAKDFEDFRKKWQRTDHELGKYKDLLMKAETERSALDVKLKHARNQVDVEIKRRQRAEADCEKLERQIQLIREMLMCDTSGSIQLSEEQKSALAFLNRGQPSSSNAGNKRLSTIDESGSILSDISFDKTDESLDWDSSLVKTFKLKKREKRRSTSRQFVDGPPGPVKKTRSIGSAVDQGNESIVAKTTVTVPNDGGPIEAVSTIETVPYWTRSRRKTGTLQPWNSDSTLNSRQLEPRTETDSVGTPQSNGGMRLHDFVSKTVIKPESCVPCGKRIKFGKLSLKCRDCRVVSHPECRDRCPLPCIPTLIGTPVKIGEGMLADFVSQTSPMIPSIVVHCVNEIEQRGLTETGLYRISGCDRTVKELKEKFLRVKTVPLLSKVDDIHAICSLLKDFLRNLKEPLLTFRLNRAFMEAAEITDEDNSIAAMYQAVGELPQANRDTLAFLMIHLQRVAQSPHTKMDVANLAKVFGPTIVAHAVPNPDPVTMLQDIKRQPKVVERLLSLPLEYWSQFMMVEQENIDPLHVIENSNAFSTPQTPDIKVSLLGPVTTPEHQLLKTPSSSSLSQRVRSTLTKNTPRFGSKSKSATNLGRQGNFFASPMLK

inhibition, inactive:
CC(=O)C1=C(O)C(=O)N(c2ccc(F)cc2)C1c1ccc(C)cc1 (centres undefined) 9.06%
c1ccc(CN2CCN(Cc3c[nH]c4ccccc34)CC2)cc1 8.7%
COc1ccc(Br)cc1CN1CCCCCCC1 11.8%
COc1ccc(Br)cc1CN1CCCCCC1 25.6%
COc1ccc(CN2CCN(Cc3c[nH]c4ccccc34)CC2)cc1 30.3%
COc1ccc(C(=O)C2CCCN(Cc3c[nH]c4ccccc34)C2)c(OC)c1 (centres undefined) -5.48%
COc1ccc(Br)cc1CN1CCSCC1 19.9%
COc1ccc(S(=O)(=O)N2CCN(Cc3c[nH]c4ccccc34)CC2)cc1 -10.1%
COc1ccc(Br)cc1CN1CCN(S(=O)(=O)Cc2ccccc2)CC1 19.2%
CCOc1ccc(NC(=O)Nc2c(C)n(C)n(-c3ccccc3)c2=O)cc1 0.15%
O=C(NCc1ccc(F)cc1)C1CCCN(S(=O)(=O)c2ccc(Br)s2)C1 (centres undefined) 5.11%
COc1ccccc1NC(=O)C1=C(C)Nc2nc(-c3cccs3)nn2C1c1cccc(O)c1 (centres undefined) 3.45%
Cc1c(C(=O)OCC(=O)Nc2c(C)n(C)n(-c3ccccc3)c2=O)cccc1[N+](=O)[O-] -3.37%
COc1ccc(C(=O)N/C(=C\c2cc(OC)c(OC)cc2[N+](=O)[O-])C(=O)NCC(=O)O)cc1 5.33%
CN(C)CCNC(=O)c1cccc2nc3cccc(F)c3nc12 14%
COc1ccc(-c2nc3c(C(=O)NCCN(C)C)cccc3c3ccccc23)cc1 28.1%
CCOc1ccccc1/C=N/NC(=O)c1cccc(S(=O)(=O)N2CCOCC2)c1 5.13%
CCN(CC)S(=O)(=O)c1cccc(C(=O)N/N=C/c2cc(OC)c(O)c(OC)c2)c1 13.8%
O=C(/C=C/c1ccc(N2CCCCC2)c([N+](=O)[O-])c1)c1ccc(S(=O)(=O)N2CCCC2)cc1 6.38%
CCOc1cc(/C=N/NC(=O)c2cccc(S(=O)(=O)N3CCCC3)c2)ccc1OCC(=O)N(C)C 5.83%
CCN(CC)S(=O)(=O)c1cccc(C(=O)N/N=C/c2cccc(O)c2O)c1 15%
O=C(NN=Cc1ccc(F)cc1)c1cccc(S(=O)(=O)N2CCCC2)c1 6.35%
O=C(O)c1ccc(S(=O)(=O)N2CCCCCCC2)cc1 13.8%
O=C(N/N=C/c1ccc(F)c(F)c1)c1cccc(S(=O)(=O)N2CCCCC2)c1 0.51%
COc1cc2c(cc1OC)C(c1ccccc1)N(C(=O)C(C)(C)C)CC2 (centres undefined) 5.24%
COc1cc(/C=N/NC(=O)c2cccc(S(=O)(=O)N3CCCC3)c2)cc(OC)c1O 15.2%
COc1cc(/C=N/NC(=O)c2cccc(S(=O)(=O)N3CCCCC3)c2)cc(Br)c1O 18.1%
O=C(COC(=O)C1CC1)NCCc1ccccc1 -3.28%
COCCCN1C(=O)C(CC(=O)NCc2ccco2)CC(C(=O)N(C)C)=C1C (centres undefined) 14.3%
CCOc1ccc(NC(N)=O)cc1 2.99%
CCOc1ccc(NS(=O)(=O)c2ccc(N)cc2)cc1 1.38%
CCc1ccc(N2CN(Cc3cccnc3)CNC2=S)cc1 4.47%
COc1ccc(C2C(C(=O)Nc3cccc(C)n3)c3ccccc3C(=O)N2C)cc1 (centres undefined) 5.99%
O=C(c1cccc(F)c1)N1CCN(Cc2ccco2)CC1 24.7%
COc1ccc(Br)cc1CN1CCN(C(=O)c2cccc(F)c2)CC1 26.9%
O=C(c1cccnc1)N1CCN(Cc2ccc3ccccc3c2)CC1 22.8%
O=C(c1cccnc1)N1CCN(Cc2cccc(F)c2)CC1 23.3%
O=C(CCn1nc(-c2ccc(Cl)cc2)ccc1=O)N1CCN(c2ccccc2)CC1 11.2%
Cc1sc(NC(=O)CCC(=O)O)c(C#N)c1C 4.82%
CCCCNc1c(-c2ccc(-c3ccc(OC)cc3)c(OC)c2)nc2ccccn12 0.86%
CCc1nc2ccccc2c(C(=O)O)c1C 1.89%
CCOc1ccc(CC2S/C(=N/N=C/c3ccco3)NC2=O)cc1 (centres undefined) -0.79%
CN(C(=O)c1ccc(NC(=O)Cc2ccc(NC(=O)C3CCN(C(=O)C4CCCC4)CC3)cc2)cc1)C1CC1 4.41%
CCC(C)NC(=O)CNC(=S)N(CCCN1CCOCC1)Cc1cccs1 (centres undefined) -3.85%
Cc1ccc2c(c1)N(C(=O)CCC(=O)N1CCC(C(N)=O)CC1)CCO2 -0.21%
CCC1(c2ccccc2)NC(=O)N(CC(=O)Nc2ccccc2N2CCCC2)C1=O (centres undefined) 2.64%
Cc1cc(Cl)ccc1NC(=O)CN1C(=O)NC2(CCCC2)C1=O 7.39%
O=C(CN1C(=O)NC2(CCCCC2)C1=O)Nc1ccc(N2CCCCC2)cc1 -8.69%
Cc1cc(N2CCCC2)ccc1NC(=O)CN1C(=O)NC(C)(c2ccccc2)C1=O (centres undefined) 22.9%
Cc1ccc(C)c(NS(=O)(=O)c2cc3c4c(c2)CC(=O)N4CCC3)c1 12.2%
O=C1c2ccccc2C(=O)C1c1ccc(Br)cc1 9.65%
COc1cc(C2N(C)C(=O)c3ccccc3N2C)ccc1O (centres undefined) 9.29%
COc1ccc(C2C(=O)c3ccccc3C2=O)cc1OC 8.73%
COc1cc([C@@H]2OC[C@@H]3[C@H]2CO[C@@H]3c2ccc3c(c2)OCO3)ccc1O 15.6%
Cc1ccc(C2C(=O)c3ccccc3C2=O)cc1 5.72%
COc1cc(C2OCC3C(c4cc(OC)c(OC)c(OC)c4)OCC23)cc(OC)c1OC (centres undefined) 3.17%
O=C(NNc1nc2c(F)cccc2s1)c1ccccc1 3.05%
CC(=O)NC(CC(=O)NCCc1ccccc1)c1ccccc1 (centres undefined) 5.84%
COc1cc(/C=C/C(=O)O)cc(S(=O)(=O)N(CC(C)C)CC(C)C)c1OC 3.78%
Cc1cc(OC(C)C(=O)NCCCN2CCOCC2)c2c(C)cc(=O)oc2c1 (centres undefined) 5.41%
CCN1C[C@@H]2[C@@H]3C(=O)N(C)C(=O)[C@@H]3[C@](Cc3ccccc3)(C(=O)OC)N2C1=NCc1ccccc1 8.57%
COc1cccc(NC(=O)COc2ncnc3sc(C)c(C)c23)c1 5.65%
CCOc1ccccc1/C=C(/NC(=O)c1ccccc1)C(=O)N(CC)CC 5.35%
CC[C@]12C(=O)N(C)C[C@H]([C@@H]3C(=O)N(C)C(=O)[C@@H]31)N2C(=O)c1ccc(F)cc1 7.98%
CNS(=O)(=O)c1cccc(C(=O)OCC(=O)C23CC4CC(CC(C4)C2)C3)c1 2.1%
COCc1cc(C)nc(OCC(=O)N/N=C/c2ccc(C)cc2)c1C#N 6.19%
COCc1cc(C)nc(OCC(=O)N/N=C/c2ccccc2)c1C#N 5.88%
O=C(COc1ccccc1[N+](=O)[O-])N/N=C/c1ccncc1 3.99%
COc1ccc(/C=N/NC(=O)COc2cccc3cccnc23)cc1OC 12%
O=C(COc1cccc2cccnc12)N/N=C/c1ccccc1O 9.73%
O=C(COc1ccccc1[N+](=O)[O-])N/N=C/c1ccc(O)c([N+](=O)[O-])c1 5%
CC(C(=O)NCC1CCCCC1)N(C)Cc1ccc(Cl)cc1 (centres undefined) 9.97%
NC(=O)c1ccc(NC(=O)CCc2nc3ccccc3s2)cc1 9.08%
Fc1ccccc1CN1CCN(c2ncccn2)CC1 18.2%
COc1ccccc1C(=O)N1CCN=C1SCc1cccnc1 9.35%
COc1cccc(OC)c1C(=O)N1CCN(Cc2ccncc2)CC1 17.3%
COc1ccccc1C(=O)N1CCN(CCc2ccccc2)CC1 5.14%
COc1ccc(CN2CCN(C(=O)c3cccnc3)CC2)cc1Br 26.4%
CCOc1ccccc1/C=C/c1nc2ccccc2[nH]c1=O -3.6%
CSCCC(=O)N(C)CC1CCN(CCc2cccc(C(F)(F)F)c2)CC1 -11.6%
COc1cc(OC)nc(NC(=O)NS(=O)(=O)c2ccc(OC(F)(F)F)cc2)n1 7.78%
COc1ccc2nc(SCC(=O)NC3CCCCC3C)[nH]c2c1 (centres undefined) 6.19%
COc1ccc(C(O)(C(C)C)C(CN2CCOCC2)c2ccc(Cl)cc2)cc1 (centres undefined) 3.23%
COc1cc(/C=N/Nc2nc(C)cc(C)n2)cc(OC)c1OC 18.6%
Oc1ccc(/C=N/NC2=NCCCCC2)cc1 14.8%
COc1cc(/C=N/Nc2cc(C)nc(NS(=O)(=O)c3ccc(C)cc3)n2)ccc1O 23.4%
COc1ccc(-c2cnnc(N/N=C/c3ccc(O)c(OC)c3)n2)cc1 28.9%
COc1cc(/C=N/Nc2nc(C)cc(C)n2)ccc1OC(=O)c1ccco1 12.7%
COc1ccc(-c2cnnc(N/N=C/c3ccc(O)cc3)n2)cc1 15.5%
Oc1ccccc1/C=N/NC1=NCCCCC1 -4.7%
COc1ccc(/C=N/Nc2cc(C)nc(NS(=O)(=O)c3ccc(C)cc3)n2)cc1 8.72%
CC(=O)NCc1nc2ccccc2n1Cc1ccccc1F 2.14%
Cc1cccc(C(=O)OCC(=O)NC2CCCCCCC2)c1 -0.77%
Cc1cc(C)c(C#N)c(SCc2nc3ccccc3[nH]2)n1 11.2%

— PubChem BioAssay AID624330 (Southern Research Specialized Biocontainment Screening …, 2012)
